APOBEC3G inh – APOBEC3G DNA deaminase inhibitors, primary screen, biochemical, fluorescence, single-stranded DNA substrate, uHTS. inhibition, % at 20 µM. DNA dC->dU-editing enzyme APOBEC-3G (Homo sapiens), Q9HC16. recombinant A3G, ssDNA deamination FAM/TAMRA fluorescence. 0.28% of 330,000 active;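 active = inhibition of at least 40% at 20 µM, with no more than 30% in the related APOBEC3A deaminase screen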
Target sequence (Q9HC16 whole entry, looked up): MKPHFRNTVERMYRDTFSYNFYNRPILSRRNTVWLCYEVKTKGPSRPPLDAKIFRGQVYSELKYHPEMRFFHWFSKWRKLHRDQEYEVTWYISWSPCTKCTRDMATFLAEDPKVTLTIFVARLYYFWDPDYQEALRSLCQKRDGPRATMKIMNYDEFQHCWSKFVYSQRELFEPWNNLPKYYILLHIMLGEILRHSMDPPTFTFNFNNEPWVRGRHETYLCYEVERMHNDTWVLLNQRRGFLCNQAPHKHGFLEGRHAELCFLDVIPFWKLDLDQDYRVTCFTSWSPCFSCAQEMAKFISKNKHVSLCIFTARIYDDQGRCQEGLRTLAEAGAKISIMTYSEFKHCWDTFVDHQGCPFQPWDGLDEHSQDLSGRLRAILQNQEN
NRP1-CendR mod – modulators of CendR peptide binding to NRP-1, primary screen, biochemical, fluorescence polarization, uHTS; Neuropilin-1 (Homo sapiens), O14786; FAM-RPARPAR peptide binding to NRP-1; inhibition, % at 25 µM; 0.85% of 360,000 active; AID 602438, 2012;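 active = inhibition or corrected inhibition above about 18%, plus a signal ratio from 0.5 to 1.5, limit read from the data, passing the limit was not always enough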
Yeast superoxide – reduction of superoxide in aged yeast, primary screen, HTS; S. cerevisiae aged cells, superoxide DHE fluorescence; active compounds read low; superoxide response (% of plate mean), % at 10 µM; 0.18% of 330,000 active;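 active = superoxide response under a set limit, about three screen SD below normal, cut at about 65% in these data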;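 note: yeast aged for seven days with compound at 30 °C before DHE staining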
PfM18AAP inh-1 – PfM18AAP inhibitors, malaria aminopeptidase, primary screen, biochemical, QFRET, recombinant enzyme | M18 aspartyl aminopeptidase (Plasmodium falciparum 3D7) | H-Glu-NHMec fluorogenic cleavage | inhibition, % at 7.35 µM | 1.2% of 290,000 active | AID 1822, 2009;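 active = inhibition above the campaign mean inhibition over all tested compounds plus 3 SD, cut at about 28% in these data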
ALR inh – inhibitors of human ALR sulfhydryl oxidase, primary screen, biochemical, H2O2 detection, HRP-luminol luminescence, single point | FAD-linked sulfhydryl oxidase ALR (Homo sapiens), P55789 | purified ALR, DTT oxidation | inhibition, % (no concentration beside the values) | 3.8% of 290,000 active;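 active = mean replicate inhibition above about 79%, with every replicate also reaching it, limit read from the data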
Target sequence (P55789 whole entry, looked up): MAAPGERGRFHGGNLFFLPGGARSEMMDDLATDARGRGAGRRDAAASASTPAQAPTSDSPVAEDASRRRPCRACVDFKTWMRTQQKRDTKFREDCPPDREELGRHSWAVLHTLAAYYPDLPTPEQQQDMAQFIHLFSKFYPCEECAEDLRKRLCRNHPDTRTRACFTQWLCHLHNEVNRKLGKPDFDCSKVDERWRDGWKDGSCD
A3A deaminase – APOBEC3A ssDNA deaminase inhibitors, primary screen, selectivity assay for APOBEC3G inhibitor project, biochemical, FAM/TAMRA oligo cleavage fluorescence | 0.41% of 330,000 active | inhibition, % at 20 µM | recombinant A3A, FAM/TAMRA ssDNA deamination fluorescence | DNA dC->dU-editing enzyme APOBEC-3A (Homo sapiens), P31941;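 active = at least 40% inhibition at 20 µM here, with at most 30% in a related deaminase screen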
PfM18AAP inh-2 – PfM18AAP inhibitors, malaria aminopeptidase, confirmation, biochemical, QFRET, recombinant enzyme, triplicate; shares compounds with PfM18AAP inh-1; H-Glu-NHMec fluorogenic cleavage; inhibition, % at 7.35 µM; 28% of 2,400 active; AID 2170, 2009;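 active = mean inhibition over replicate wells above the hit cutoff set for the earlier primary screen, cut at about 29% in these data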
CTSL1 confirm – cathepsin L1 inhibitors, retest, confirmation, counter-screen for PFM18AAP inhibitor project, biochemical, QFRET, triplicate. shares compounds with PfM18AAP inh-1. purified cathepsin L1, Z-Leu-Arg-MCA fluorescence. inhibition, % at 5.96 µM. 2,400 tested, under 10 active;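 active = average inhibition across replicates above the hit cutoff set in the earlier primary screen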
A number is an active result; - = inactive; . = no result shown. The list is not random: actives were taken first. Their share in the collection is about 5.2%.

SMILES	APOBEC3G inh	NRP1-CendR mod	Yeast superoxide	PfM18AAP inh-1	ALR inh	A3A deaminase	PfM18AAP inh-2	CTSL1 confirm
CC(=O)N(C(C)=O)c1nc(-c2ccccc2)cn1/N=C/c1ccccc1	-	-	-	-	-	-	.	.
O=C(C(Cc1ccccc1)n1cccc1)N1CCN(c2cccc(Cl)c2)CC1 (stereo not given)	-	-	-	-	.	-	.	.
Cc1sc2ncnc(NCCCn3ccnc3)c2c1C	-	-	-	-	-	-	.	.
Nc1nncn1C(=O)c1ccccc1Cl	-	-	-	60.4	-	-	54.5	-
O=C(COC(=O)c1ccc(O)cc1)NCCC1=CCCCC1	-	-	-	-	-	-	.	.
O=C(Nc1ccc([N+](=O)[O-])cc1)c1cccc([N+](=O)[O-])c1	.	-	.	.	.	.	.	.
Cc1n[nH]c(=S)n1-c1ccccc1	-	-	-	-	-	-	.	.
CC/C(=N\Nc1ccnc2cc(Cl)ccc12)c1ccc(O)cc1	-	-	-	34	96	-	-	-
CCc1nnc(NC(=O)CSc2nnc(CNC(=O)c3cc(OC)c(OC)c(OC)c3)o2)s1	-	-	-	41	-	-	-	-
CCOC(=O)c1ccc(N2CCCCC2)c(NS(=O)(=O)c2ccc(C)cc2)c1	-	-	-	-	-	-	.	.
COc1ccc(N2CCN(CCCn3c(=S)[nH]c4ncccc4c3=O)CC2)cc1	-	-	-	44.9	-	-	-	-
COc1ccc(OCC(=O)NNC(=S)NC(=O)c2ccc([N+](=O)[O-])cc2)cc1	-	-	-	33	.	-	-	-
Cc1cccc(-n2c(CNC(=O)c3ccc(S(=O)(=O)N4CCCC4)cc3)n[nH]c2=S)c1	-	-	-	-	-	-	.	.
C=CCc1c(C)nc(C)nc1N/N=C/c1ccccc1O	-	-	-	49.4	-	-	-	-
CCOC(=O)CCSc1n[nH]c(=S)s1	-	-	-	-	.	-	.	.
Cc1ccc(C(=O)Nc2cccc(S(=O)(=O)N3CCOCC3)c2)cc1[N+](=O)[O-]	-	-	-	-	-	-	.	.
Cc1nn(CCC(=O)NNC(=S)Nc2ccc(F)cc2)c(C)c1[N+](=O)[O-]	-	-	-	-	-	-	.	.
NNC(=O)CNS(=O)(=O)c1ccc([N+](=O)[O-])cc1	-	-	-	35.4	-	-	-	-
CCC(=O)N/C(N)=N/c1nc(C)c2cc(OC)ccc2n1	-	-	-	-	-	-	.	.
NC(=O)N1CCC2(CC1)NC(=O)N(c1ccccc1)N2	-	-	-	-	-	-	.	.
O=C(CNC(=O)c1ccco1)OCC(=O)c1ccc([N+](=O)[O-])cc1	-	-	-	39.5	99.5	-	-	-
Oc1ccc(/C=N/NC(=S)N/N=C/c2ccc(O)cc2)cc1	-	-	-	34.5	.	-	-	19.3
COc1cccc(C(=O)Nc2nnc(-c3cccs3)s2)c1	-	-	-	-	-	-	.	.
COc1cc(OC)cc(C(=O)Nn2cnnc2)c1	-	-	-	35.6	-	-	29.7	-
O=C(N/N=C/c1coc2ccc(Cl)cc2c1=O)c1ccncc1	-	-	-	-	-	-	.	.
SMILES	APOBEC3G inh	NRP1-CendR mod	Yeast superoxide	PfM18AAP inh-1	ALR inh	A3A deaminase	PfM18AAP inh-2	CTSL1 confirm
O=C(NNS(=O)(=O)c1ccc([N+](=O)[O-])cc1)c1ccc([N+](=O)[O-])cc1	-	-	-	35	-	-	-	-
O=C(NNc1nc2c(F)cccc2s1)C1=COCCO1	-	-	-	43.5	99.6	-	-	-
O=C(O)CCC(=O)N1CCN(c2ncccn2)CC1	-	-	-	-	-	-	.	.
Cc1cccc(C(=O)n2cnnc2N)c1	-	-	-	45	-	-	56	-
CCCNC(=O)NS(=O)(=O)c1cnccc1Sc1ccc(Cl)c(Cl)c1	-	-	-	-	-	-	.	.
S=c1nc(C23CC4CC(CC(C4)C2)C3)[nH][nH]1	-	-	-	36	-	-	-	-
CC1CCCN(C(=O)c2nn(C)c3c2CSc2ccccc2-3)C1 (stereo not given)	-	-	-	42.0	-	-	-	-
O=C(CNC(=O)c1ccccc1)OCC(=O)c1ccccc1Cl	-	-	-	-	-	-	.	.
Nc1c(C(=O)Nn2cnnc2)cc([N+](=O)[O-])cc1[N+](=O)[O-]	-	.	-	62.5	-	-	56.3	-
CC(=O)NC1=NC(=O)/C(=C/c2cc(C)n(-c3cccc(C(=O)O)c3)c2C)S1	-	-	.	33.5	.	-	-	-
Cc1ccc(OCC(=O)n2cnnc2N)c(C)c1	-	.	-	57	-	-	54	-
Cc1ccc(Nc2nc(/N=C/NO)n[nH]2)cc1C	-	-	-	33.4	-	-	-	-
COc1ccc(NC(=O)/C=C/c2ccco2)cn1	-	-	-	-	-	-	.	.
C/C(=N\NC(=O)c1ccc(O)cc1)c1cccc(NC(=O)c2ccccc2C)c1	-	-	-	-	-	-	.	.
O=C1CSC(=S)N1N=C1CCCCCC1	.	-	-	38.5	-	.	-	-
CNC[C@@H]1OCc2ccccc2-c2ccccc2C(=O)N([C@@H](C)CO)C[C@@H]1C	.	-	.	.	.	.	.	.
COc1ccc(N(C(=O)CSCC(=O)Nc2cc(C)on2)C(C(=O)NC2CCCCC2)c2ccc(O)c(O)c2)cc1 (stereo not given)	-	-	-	60.5	85.0	-	48.2	-
Cc1ccc2sc(NNC(=O)C3=COCCO3)nc2c1C	-	-	-	32.5	98.9	-	-	-

High-throughput results deposited in PubChem by several laboratories.
